Compound activity deposited in PubChem BioAssay by National Center for Advancing Translational Sciences (NCATS).
KB-3-1 cytotox = qHTS assay for MDR1-selective chemotherapeutics: Primary screen using the parental adenocarcinoma cell KB-3-1; KB-3-1 viability, CellTiter-Glo ATP luminescence, 72 h; Potency, µM (highest dose often 46.1 µM), most hits filed as cytotoxic; actives 1.4% (n = 400,000); AID 1347075, 2019; also: % is scaled to controls: 0 for no effect and ±100 for the full control effect; nearly all actives have a fitted effect of over 60% in size
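Cells are dispensed, compounds pinned in, plates held at 37 °C for 72 h, then CellTiter-Glo is added and luminescence read after 10 minutes. Cell line: parental KB-3-1 in phenol-red-free DMEM, 10% FBS.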
ELG1 DNA repair = qHTS screen for small molecules that inhibit ELG1-dependent DNA repair in human embryonic kidney (HEK293T) cells expressing luciferase-tagged ELG1; HEK293T ELG1-luciferase reporter, luminescence, 16 h; DNA damage induced by 5-fluorouridine; Potency, µM (series often up to 46.1 µM), without a hit: top-dose activity change, negative = inhibition, usual class: inhibitors; actives 2.3% (n = 330,000); AID 504467, 2011; also: % is scaled to controls: 0 for no effect and ±100 for the full control effect; nearly all actives have a fitted effect of over 55% in size
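5-Fluorouridine DNA damage + compound/DMSO, 2,000 cells/well, 16 h, 37 °C/5% CO2. ONE-Glo, 30 min RT, luminescence. Readout = decrease in reporter signal.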
MCF10A rereplic = A quantitative high throughput screen for small molecules that induce DNA re-replication in MCF 10a normal breast cells. Potency, µM (doses to about 46.1 µM), for inactives: at the highest dose activity, positive = re-replication, usual class: activators. MCF 10A DNA re-replication, Hoechst nuclear intensity, 48 h. AID 624296, 2012. actives 2.9% (n = 350,000); also: % of control where 0% means no effect; nearly all actives have a fitted effect of over 50% in size
KB-V1 cytotox = qHTS assay for MDR1-selective chemotherapeutics: Primary screen using the drug-selected MDR subline cells KB-V1; AID 1347076, 2019; KB-V1 MDR cells viability, CellTiter-Glo, 72 h; Potency, µM (titrated, usually from 46.1 µM), actives largely listed as cytotoxic; actives 3.4% (n = 400,000); also: % is scaled to controls: 0 for no effect and ±100 for the full control effect; nearly all actives have a fitted effect of over 60% in size
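Luminescent ATP read-out (CellTiter-Glo, 10 min) measures survival of drug-selected KB-V1 MDR cells after 72 h, 37 degrees C compound exposure. Medium: phenol-red-free DMEM, 10% FBS. Values from fitted concentration-response curves.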
SW480 rerep = A quantitative high throughput screen for small molecules that induce DNA re-replication in SW480 colon adenocarcinoma cells; SW480 DNA re-replication, Hoechst DNA content imaging, 48 h; Potency, µM (series often up to 46.1 µM), inactives show at the top dose re-replication activation, usual class: activators; actives 1.8% (n = 340,000); AID 624297, 2012; also: % of control where 0% means no effect; nearly all actives have a fitted effect of over 55% in size
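Readout is total intensity of Hoechst-stained nuclei, excited at 405 nm and collected at 500-530 nm. Compound treatment lasted 48 hr at 37 C in 5% CO2 before staining.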
* marks the source's active call; other numbers are inactive results; i = inactive; u = inconclusive; x = not tested or not shown; ! = a repeat was not active. Rows were chosen to be rich in hits. Some 8.1% of all compounds tested hit in one or more screens of this group. Calls follow the shape of the dose curve; as a rule, active = well fitted curve in the direction sought with a large enough effect; inconclusive = small, poorly fitted or top-dose-only effect, or another doubt; inactive = no such curve, though single readings can be large; an effect the other way counts as inactive or inconclusive. Potency is read from the fitted curve at half-maximal effect.

SMILES	KB-3-1 cytotox	ELG1 DNA repair	MCF10A rereplic	KB-V1 cytotox	SW480 rerep
N#Cc1cc2c(=O)n3ccccc3nc2n(Cc2cccnc2)c1=O	i	x	11.6µM*	i	2.31µM*
O=C1NCCCC1C(=O)N/N=C/c1ccccc1O (stereo unspecified)	i	14.8%	9.1%	i	-9.0%
CN(C)CCC=C1c2ccccc2C=Cc2ccccc21	i	-4.0%	0.6%	u	u
Cc1cccn2c(=O)c3cc(C(=O)NCc4ccccc4)c(=N)n(CCCN4CCOCC4)c3nc12	u	x	14.4%	i	5.17µM*
Cc1ccc(-c2nc(-c3ccncc3)no2)c(Cl)c1	i	u	-6.0%	u	-0.5%
CCn1c(CSc2nc(C)cc(C)n2)nnc1SCC(=O)Nc1ccccc1	i	-0.5%	7.4%	20.6µM*	-7.0%
COc1ccc(NC(=O)CN2CCN(c3ccccn3)CC2)cc1Cl	i	u	-0.1%	i	-16.6%
Cc1oc(-c2ccc(Cl)cc2)nc1CN1CCCC(C(=O)NCc2ccc(Cl)cc2)C1 (stereo unspecified)	i	x	x	i	x
CCN1CCN(c2cc(-c3ccccc3)nc3cc(-c4cccc(F)c4)nn23)CC1	u	23.1µM*	10.3µM*	u	u
O=C(C1CCN(S(=O)(=O)c2ccccc2)CC1)N1CCN(c2ccccc2)CC1	i	-8.4%	u	i	u
COc1ccc2oc3cc(C)[n+]([O-])c(-c4ccc(C)cc4)c3c2c1	u	u	15.7%	5.8µM*	u
COc1ccc(NC(=O)Cn2cc(S(=O)(=O)c3ccccc3)c(=O)c3cc4c(cc32)OCO4)cc1	i	x	x	i	x
O=c1[nH]cnc2n[nH]nc12	1.46µM*	x	x	u	x
COc1ccccc1N=c1oc2cc(O)ccc2cc1C(N)=O	u	u	18.4µM*	u	11.2µM*
C=CCN1C(=O)S/C(=C/c2ccc(Sc3nc4ccccc4[nH]3)o2)C1=O	u	-18.3%	u	3.66µM*	21.9%
C#CCOCCOCCOCCNc1nc(N2CCN(C(=O)[C@H](CCCCN)n3cc(CCCC)nn3)CC2)nc(N2CCN(C(=O)[C@H](Cc3ccc(O)cc3)n3cc(CCO)nn3)CC2)n1	i	4.6%	-0.6%	i	-41.0%
Cn1c(=O)c(C(=O)COc2ccc(F)cc2Cl)c(N)n(Cc2ccccc2)c1=O	u	23.1µM*	12.4%	i	u
CCCCn1ccnc1C(=O)c1cccc(S(=O)(=O)N2CC(C)CC(C)C2)c1 (stereo unspecified)	u	20.6µM*	28.6%	u	u
CC1=CC(C)(C)Nc2ccc(OC(=O)CN3C(=O)c4cccc5cccc(c45)C3=O)cc21	i	-0.7%	14.6µM*	i	u
CC1CCN(C(=O)CSc2nc3[nH]ncc3c(=O)[nH]2)CC1	i	u	-3.9%	i	-13.1%
Cc1noc(C)c1COc1ccc(C(=O)NNC(=O)c2ccccc2F)cc1	u	-11.4%	10.3%	i	11.6µM*
Nc1nn(-c2ccccc2)c(N)c1N=Nc1ccc2c(c1)OCO2	7.31µM*	u	u	3.26µM*	16.4µM*
Cc1ccc(-c2csc(NCCn3c(-c4ccncc4)nc4ccccc43)n2)cc1	u	u	2.5%	20.6µM*	0.1%
CCCc1c(-c2ccc(Cl)cc2)ncn1Cc1ccccc1OC	16.4µM*	x	x	18.4µM*	x
CCc1cc(C(=O)NNC(=S)Nc2cccc(C)c2)cs1	i	u	u	i	-9.3%
SMILES	KB-3-1 cytotox	ELG1 DNA repair	MCF10A rereplic	KB-V1 cytotox	SW480 rerep
C=CC[C@H](CC(=O)N(CCO)Cc1ccccc1)C(=O)N[C@@H](C)COC(=O)[C@H](CC=C)CC(=O)OC(C)(C)C	i	23.1µM*	16.1%	i	2.4%
Cc1ccc(-c2nc(Nc3cccc(O)c3)c3ccccc3n2)cc1	i	20.6µM*	u	i	-7.7%
O=C1CN(C(=S)Nc2ccc(OC(F)F)cc2)CCN1	i	-7.9%	-0.2%	i	-8.8%
O=C(Nc1cccnc1)c1ccccc1NS(=O)(=O)c1ccc(F)cc1	u	u	8.2%	20.6µM*	-5.0%
Cc1nc(N2CCN(c3ccccn3)CC2)c2c(C)c(C(=O)N3CCN(c4cccc(Cl)c4)CC3)sc2n1	i	11.6µM*	u	i	5.9%
Cc1noc(C)c1COc1cccc(C(=O)OC(C)C(=O)Nc2ccc3c(c2)OCO3)c1 (stereo unspecified)	i	u	14.6µM*	u	u
COc1cc(/C=N/N=C/c2cc(OC)c(O)c(OC)c2)cc(OC)c1O	i	-2.7%	3.6%	i	-85.9%
COc1ccc(OCC(=O)NCCCCCCNC(=O)COc2ccc(OC)cc2)cc1	u	6.8%	0.1%	i	27.8%
COc1cc(-c2cc(C(=O)Nc3c(Cl)cc(Cl)cc3Cl)c3ccccc3n2)cc(OC)c1OC	i	5.17µM*	u	i	0.5%
O=C(Nc1ccc(S(=O)(=O)Nc2ccc(F)cc2)cc1)c1ccc(CN2CCOCC2)cc1	3.66µM*	u	u	u	u
Cc1ccc2nc(SCc3nc4c(cnn4-c4ccccc4)c(=O)[nH]3)[nH]c2c1	2.59µM*	-6.1%	u	2.31µM*	-2.3%
COc1ccc(/C=C/c2cc(=O)c3cc(Cl)ccc3o2)cc1	i	u	20.6µM*	u	u
COCCNc1oc(-c2cccs2)nc1S(=O)(=O)c1ccc(C)cc1	i	-6.4%	-0.9%	u	1.4%
CCn1c(SCC(=O)Nc2nc3ccc(OC)cc3s2)nc2c1c(=O)n(C)c(=O)n2C	i	13µM*	1.4%	2.06µM*	2.2%
CC(=O)c1ccc(C(=O)N2CCC(CO)(Cc3cccc(C(F)(F)F)c3)CC2)cc1	i	u	1.1%	i	-3.0%
C=CCn1c(C)cc(C2=NNC(=NCc3ccccc3)SC2)c1C	u	u	u	9.2µM*	u
CC(C)CN(C(=O)COC(=O)COc1ccc2ccccc2c1)c1c(N)n(Cc2ccccc2)c(=O)[nH]c1=O	i	-27.2%	u	i	8.1%
Cc1c(C(=O)NCCSCc2ccc(Cl)cc2Cl)cccc1[N+](=O)[O-]	u	u	u	25.9µM*	19.6%
O=C(/C=C/c1ccco1)Nc1cccnc1	i	u	-11.9%	i	-16.9%
Cc1cccc(/C=C(\C#N)c2nc3ccccc3c(=O)[nH]2)c1	i	x	x	i	x
